“And” between values parts separate entries of the source, which are not always exact repeats. Equal entries are not always repeated. Compounds without any hit were thinned out: in the full panel of roughly 83,000, 20% have a hit.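 Treatment: one concentration, 48 hours, 96-well format. Scoring: percent growth, with anything below 10 considered active.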 A number with no mark means an inactive call. The source made the active and inactive calls.
tested on: MDA-MB-468 breast; test: NCI-60 one-dose screen, 48 h (100 = growth as untreated, 0 = no growth, -100 = all killed); settings: 10 µM unless noted

Row | SMILES | growth
1 | COc1ccc(CCN2C(=O)C(C)(C)SC2=S)cc1OC | 105%
2 | CS(=O)(=O)c1nccc(-c2c(-c3cccc(OCc4ccc(F)cc4)c3)nc3sccn23)n1 | -63.6% (active)
3 | FC(F)(F)Oc1ccc2c(c1)C[C@H]1C[C@@H](c3ccoc3)N2O1 | 118%
4 | COc1cc2nc(N3CCN(C(=O)C4COc5ccccc5O4)CC3)nc(N)c2cc1OC (stereo not given) | 78.2% and 104%
5 | CCCCCCNC(=O)Oc1ccc(/C(=C(\C)c2ccccc2)c2ccc(OCCCN(C)C)cc2)cc1 | 95%
6 | CC(=O)c1nc2ccccc2n1CCn1cc(CC(N)C(=O)O)c2ccccc21 (stereo not given) | 118%
7 | Oc1c(CN2CCCC2)cc(COCc2ccc(Br)cc2)c2cccnc12 | -28.2% (active)
8 | COc1ccc(-c2[nH]c3ccccc3c2C=C(C#N)C#N)cc1 | -19.8% (active)
9 | N#Cc1cc(-c2ccnc(Nc3ccc(NC(=O)CCl)cc3)n2)ccc1N1CCCC1 | -45.9% (active)
10 | COc1ccc(OC)c(Nc2nnc(-c3ccc(Cl)cc3)o2)c1 | 74.2%
11 | CN=c1ccc2nc3ccc(N)cc3sc-2c1 | -5.28% (active)
12 | COc1cc(/C=C/C(=O)c2ccc(F)cc2)ccc1Oc1nc(NCCO)nc(N2CCOCC2)n1 | 77.2%
13 | O=S(=O)(Nc1ccc(Cl)cc1Cl)c1ccc(-c2cnc(C3CC3)o2)cc1 | -34.2% (active)
14 | COc1cc(C(=O)/C=C/c2cc(-c3cc(OC)c(OC)c(OC)c3)n[nH]2)cc(OC)c1OC | -79% (active)
15 | CCn1c(SCc2ccc(C)cc2)nnc1-c1nn(-c2ccc(Cl)cc2Cl)c(-c2ccc(Cl)cc2)c1C | 6.59% (active)
16 | O=C(CCl)Oc1ccc(-c2ccccc2)c(Br)c1 | 97.5%
17 | C#CCC1(c2ccc(F)c(F)c2)NS(=O)(=O)c2ccccc21 (stereo not given) | 95.2%
18 | Cc1cc(C)c(-c2cc(O)c(-c3c(C)cc(C)cc3C)cc2O)c(C)c1 | 4.15% (active)
19 | Cc1cc(O)cc(O)c1N=NC1=NCCS1 | 109%
20 | COC(=O)[C@]12CC[C@@H](C)[C@H](C)[C@@H]1C1=CC[C@@H]3[C@@]4(C)C=C(O)C(=O)C(C)=C4CC[C@@]3(C)[C@]1(C)CC2 | 10.6%

Row | SMILES | growth
21 | O=C(Nc1ccc(Cl)cc1)c1cc(NCc2cc(O)ccc2O)ccc1O | 81.2%
22 | CC(=O)Nc1ccc(C)c(Nc2cc(-c3ccc(-n4cccn4)cc3)[nH]n2)c1 | 20%
23 | O=S(=O)(Nc1ccc2c(c1)OC(F)(F)O2)c1ccc(-c2cnc(C3CC3)o2)cc1 | 15.3%
24 | CC(C)c1ccc2c(c1)CCC1C2CCCC1(C)NCc1ccccc1 (stereo not given) | -44.5% (active)
25 | CS(=O)(=O)Nc1cc(-c2ccc3ncc(C#N)c(Nc4ccc(F)c(Cl)c4)c3c2)cnc1Cl | -48.7% (active)
26 | CCN(CC)CCO/N=C1\CC(c2ccc(OC)c(OC)c2)Oc2ccccc21 (stereo not given) | 80.1%
27 | O=Nc1ccc(NC(=O)Nc2ccc([N+](=O)[O-])cc2)cc1 | 96%
28 | CCCCCCCCCCCCCCCCNC(=S)N/N=C/c1ccc(OC)cc1 | 108%
29 | OCC12CCCC(CO)(COC1)C2O (stereo not given) | 109%
30 | O=C(NCCCl)Nc1ncccc1OCc1ccccc1 | 104%
31 | Cc1cc2c(c(C)c1Cl)C(=O)/C(=C/c1ccc(O)c(O)c1)O2 | 109%
32 | CCCCC(=O)OCC1OC(n2cnc3c(=S)nc[nH]c32)C(OC(=O)CCCC)C1OC(=O)CCCC (stereo not given) | 67.4%
33 | COC(c1ccc2c(c1)OCO2)C(C)Br (stereo not given) | 93.4%
34 | COC(=O)C(Br)(C(=O)OC)C(Br)C(Br)C(Br)c1ccccc1 (stereo not given) | 7.49% (active)
35 | CCCCC1COc2cccc3c2N1C=C/C3=C\C(=O)N(C)c1ccccc1 (stereo not given) | 18.8%
36 | O=CN1N=C(c2ccc(Nc3ccnc4cc(Cl)ccc34)cc2)CC1c1ccccc1 (stereo not given) | 3.07% (active)
37 | Cc1ncc(-c2ccnc(Nc3ccc(S(C)(=O)=O)cc3)n2)n1C(C)C | -48.8% (active)
38 | O=C1N=NC2=C1c1c3ccccc3c(O)n1CC2 | 96.6%
39 | S=C(S)NCCc1c[nH]c2ccccc12 | 98.6%
40 | COc1ccc2c(CCC(c3ccccc3)c3ccccc3)c3[n+](cc2c1OC)CCc1cc2c(cc1-3)OCO2 | -29.9% (active)

Reference: PubChem BioAssay (NCI)
